From PubChem BioAssay (NCATS)
Records with an inconclusive call do not appear. Calls of active or inactive are those of the source. The call rests on the fitted dose curve.

These compounds were tested against Peroxisome proliferator-activated receptor delta (Homo sapiens) (UniProt Q03181) (assay: qHTS assay for small molecule agonists of peroxisome proliferator-activated receptor delta signaling (AID 588534)). Details: HEK293T PPARdelta-UAS-bla, beta-lactamase ratio, 18 h; series mostly up to 76.7 µM.
Peroxisome proliferator-activated receptor delta (Homo sapiens), sequence (Q03181 whole entry, looked up): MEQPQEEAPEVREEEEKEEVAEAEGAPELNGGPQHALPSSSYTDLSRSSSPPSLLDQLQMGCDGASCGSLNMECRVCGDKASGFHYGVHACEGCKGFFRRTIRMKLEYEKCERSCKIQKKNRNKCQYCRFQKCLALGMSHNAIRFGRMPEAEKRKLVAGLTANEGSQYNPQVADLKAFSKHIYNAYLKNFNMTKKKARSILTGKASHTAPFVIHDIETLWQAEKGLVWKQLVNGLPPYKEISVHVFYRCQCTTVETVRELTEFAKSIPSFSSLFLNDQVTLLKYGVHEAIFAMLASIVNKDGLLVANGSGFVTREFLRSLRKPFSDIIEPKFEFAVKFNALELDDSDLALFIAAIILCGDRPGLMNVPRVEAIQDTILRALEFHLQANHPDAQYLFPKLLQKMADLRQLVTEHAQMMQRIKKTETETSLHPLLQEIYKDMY
From the text: NIH Chemical Genomics Center [NCGC] U.S. Environmental Protection Agency [EPA] National Institutes of Environmental Health Sciences [NIEHS] National Toxicology Program [NTP] NCGC Assay Overview The Peroxisome proliferator-activated receptors (PPARs) are lipid-activated transcription factors of the nuclear receptor superfamily with three distinct subtypes namely PPAR alpha, PPAR delta (also called PPAR beta) and PPAR gamma. All these subtypes heterodimerizes with Retinoid X receptor (RXR) and have different physiological functions. […] This role of PPAR delta implicates the potential use of its ligands in the treatment of metabolic disorders.
Compounds were screened in a titration series in 1536-well format. […] Concentration-response titration points for each compound were fitted to the Hill equation yielding concentrations of half-maximal stimulation (EC50) and maximal response (efficacy) values. qHTS protocol for PPAR-delta beta-lactamase assay in agonist mode [Step] [Parameter] [Value] [Description] 1. Reagent; 6 uL; 4000 cells/well 2. Incubation; 37 C for 5 hrs 3. Compounds; 23 nL; 0.59 nM to 92 uM 4. […] Incubation; 37 C for 18 hrs 6. Detection reagent; 1 uL of CCF4-dye 7. Incubation; RT for 2 hrs 8. Detection; Fluorescence; Envision plate reader
`COc1cccc2c1C(=O)c1c(O)c3c(c(O)c1C2=O)C[C@@](O)(C(=O)CO)C[C@@H]3O[C@H]1C[C@H](N)[C@H](O)[C@H](C)O1` was tested, and the outcome was “inactive”.
For `CC(COc1ccccc1)N(CCCl)Cc1ccccc1` (stereo not given), the outcome was “inactive”.
For `C[C@](N)(Cc1ccc(O)c(O)c1)C(=O)O`, the outcome was “inactive”.
For `OC(Cn1cncn1)(Cn1cncn1)c1ccc(F)cc1F`, the outcome was “inactive”.
With `Cc1cn([C@H]2C[C@H](N=[N+]=[N-])[C@@H](CO)O2)c(=O)[nH]c1=O` the outcome was “inactive”.
For `Clc1ccc(COC(Cn2ccnc2)c2ccc(Cl)cc2Cl)cc1` (stereo not given), the outcome was “inactive”.
With `Cc1ccccc1C(OCCN(C)C)c1ccccc1` (stereo not given) the outcome was “inactive”.
`C#C[C@]1(O)CC[C@H]2[C@@H]3CCC4=Cc5oncc5C[C@]4(C)[C@H]3CC[C@@]21C` was tested, and the outcome was “inactive”.
For `CCCCNC(=O)NS(=O)(=O)c1ccc(C)cc1`, the outcome was “inactive”.
In the case of `O=NN(CCCl)C(=O)NCCCl`, the outcome is reported as “inactive”.
For `OCCOCCN1CCN(C(c2ccccc2)c2ccc(Cl)cc2)CC1` (stereo not given), the outcome was “inactive”.
With `Cc1ccc(S(=O)(=O)NC(=O)NN2CCCCCC2)cc1` the outcome was “inactive”.
`CNCC(O)c1ccc(O)cc1` (stereo not given) was tested, and the outcome was “inactive”.
With `Cc1ccnc2c1NC(=O)c1cccnc1N2C1CC1` the outcome was “inactive”.
In the case of `C[C@@H]1C[C@H]2[C@@H]3CCC4=CC(=O)C=C[C@]4(C)[C@@]3(F)[C@@H](O)C[C@]2(C)[C@@]1(O)C(=O)CO`, the outcome is reported as “inactive”.
`Nc1ccncc1` was tested, and the outcome was “inactive”.
In the case of `c1ccc2c(c1)Nc1ccccc1S2`, the outcome is reported as “inactive”.
For `O=C1CCC(N2C(=O)c3ccccc3C2=O)C(=O)N1` (stereo not given), the outcome was “inactive”.
`CCCN(CCC)S(=O)(=O)c1ccc(C(=O)O)cc1` was tested, and the outcome was “inactive”.
With `CC[C@H](C)C(=O)O[C@H]1C[C@@H](C)C=C2C=C[C@H](C)[C@H](CC[C@@H]3C[C@@H](O)CC(=O)O3)[C@H]21` the outcome was “inactive”.
`COc1cc(Cc2cnc(N)nc2N)cc(OC)c1OC` was tested, and the outcome was “inactive”.
In the case of `Oc1ccc(Cl)cc1Cc1ccccc1`, the outcome is reported as “inactive”.
In the case of `CN(C)CCCN1c2ccccc2Sc2ccc(Cl)cc21`, the outcome is reported as “inactive”.
`Cn1cnc([N+](=O)[O-])c1Sc1ncnc2nc[nH]c12` was tested, and the outcome was “inactive”.
In the case of `CCCc1cc(=O)[nH]c(=S)[nH]1`, the outcome is reported as “inactive”.
For `CC(=O)N[C@@H](CS)C(=O)O`, the outcome was “inactive”.
For `CCN(CC)C(=S)SSC(=S)N(CC)CC`, the outcome was “inactive”.
With `Oc1ccccc1-c1ccccc1` the outcome was “inactive”.
With `N=C(N)c1ccc(OCCCCCOc2ccc(C(=N)N)cc2)cc1` the outcome was “inactive”.
For `NC(=Nc1ccccc1)Nc1ccccc1`, the outcome was “inactive”.
`Cc1cn([C@H]2C=C[C@@H](CO)O2)c(=O)[nH]c1=O` was tested, and the outcome was “inactive”.
In the case of `CC(C)NCC(O)c1ccc(O)c(O)c1` (stereo not given), the outcome is reported as “inactive”.
`OCCOc1ccccc1` was tested, and the outcome was “inactive”.
With `Nc1ccc(O)c(C(=O)O)c1` the outcome was “inactive”.
In the case of `NC(=O)N/N=C/c1ccc([N+](=O)[O-])o1`, the outcome is reported as “inactive”.
With `CN(C)CCOC(C)(c1ccccc1)c1ccccn1` (stereo not given) the outcome was “inactive”.
In the case of `NS(=O)(=O)c1cc2c(cc1Cl)NC=NS2(=O)=O`, the outcome is reported as “inactive”.
For `CCc1nc(N)nc(N)c1-c1ccc(Cl)cc1`, the outcome was “inactive”.
With `O=c1[nH]cc(F)c(=O)[nH]1` the outcome was “inactive”.
With `Nc1ncn([C@@H]2O[C@H](CO)[C@@H](O)[C@H]2O)c(=O)n1` the outcome was “inactive”.
